The supplement of paper PMC6555819

Assays:
Assay in all cases: PBM binding z-score (relative to random genomic background probes); higher = stronger binding; sequences stand for … in GC…GCGATTGACAGCGTAGAATGAAGG
[1] = system: RARb homodimer (NR concentration 270 nM)
Outline: (§1)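 Scanned fluorescence from custom Agilent 4×180K protein-binding microarrays was regression-normalized. Binding z-scores use random background probes as reference. Ligand-free nuclear receptor dimers were incubated on the arrays for 1 h and detected with antibodies against each partner (one per run).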

[2] = system: RARg:RXRa (NR concentration 270 nM, RXRa partner concentration 90 nM)
Outline: as §1

[3] = system: RARg homodimer (NR concentration 270 nM)
Outline: as §1

[4] = system: RXRa DBDmut IVT, anti-RXR (DBD mutation: RXRa K156A/R161A, NR concentration 90 nM)
Outline: as §1

[5] = system: RXRa homodimer (NR concentration 180 nM)
Outline: as §1

[6] = system: THRa:RXRa (NR concentration 90 nM, RXRa partner concentration 90 nM)
Outline: as §1

[7] = system: THRa homodimer (NR concentration 90 nM)
Outline: as §1

[8] = system: VDR homodimer (NR concentration 270 nM)
Outline: as §1

Sequence	PBM binding z-score [1]	PBM binding z-score [2]	PBM binding z-score [3]	PBM binding z-score [4]	PBM binding z-score [5]	PBM binding z-score [6]	PBM binding z-score [7]	PBM binding z-score [8]
GCGACTGGGGCATCAGCAGGTTAGCATAACTTAA	0.258	0.506	0.0514	-0.821	0.0592	0.204	-0.74	-0.612
TGAATGAGGTTATGAGATCAGGGAACGTTGCAAA	0.266	1.6	1.13	0.145	2.19	1.95	0.132	0.305
CCTATTGGGCCAAAGGTCATTGATTCCAATGCTC	4.43	5.85	4.73	1.62	6.7	3.29	0.647	2.85
CAAACTAGTTCACCGGAAGGTCAAAGTCCGCATG	4.92	6.9	4.99	2.8	4.73	3.73	1.72	3.2
CGAACTATGTCAGAACAGGACAGTGAAGGATGAT	0.293	0.443	0.879	-0.123	0.167	0.953	-0.106	0.0831
TTACCAAGGTGAGCTGAGGTCGTGGATCCAACTC	1.97	1.47	0.791	-0.207	1.82	4.83	2.55	0.927
CCTACTGGGCCAACAGGTCATTGATATCAACGTT	2.5	2.56	2.13	0.159	1.91	1.63	0.207	0.761
AATACAGGGTCATTGTAGGCCAGAGTACGCACAG	3.31	5.16	4.36	4.12	6.15	4.59	0.994	3.75
TAGCCTAGGTCATTCAGGGGACAGTATAGAAAGC	3.89	6.43	4.2	2.35	2.9	3.75	1.54	1.66
ACTTACGGGTCAACGAGGTTAAAGCACGCGTATA	3.82	5.73	5.18	2.51	6.72	4.25	1.17	3.67
TAGCCTAGGTCATGGGCCAGTAGACCACGCGAAC	3.01	4.29	4.33	-0.149	3.68	3.04	1.09	0.284
TAGCCTAGGTCATGCGGGGCAGTATAGTGTCGGC	3.26	4.01	4.41	0.368	3.22	3.56	1.08	1.5
CCTAGTTGGTCAAGGTCACCCACGCTATAGGTAC	4.38	4.42	4.75	1.81	4.47	4.22	4.66	4.05
ACTAGGAGGCCAAGGGTCACTCAAGATTAGTCCG	3.93	4.72	4.05	0.5	4.48	2.63	0.41	1.51
CCTACTGGGCCGAAAAGGTCATTGATGCCGATAA	4.31	4.56	3.89	0.386	4.95	3	0.639	2.13
TCGAGTAGGCTAGGGGCATTCAGAATGGCGTCGA	-0.0899	-0.329	-0.498	-0.0684	0.0581	0.177	-0.929	-0.279
ATATGTAGGTTGTCGGGTCATTCAGTTTGCGCAT	2.51	2.24	1.66	1.31	2.44	3.2	3.12	4.2
CGAACTAGGTCATCCAGGACAGTAAATACATTGA	2.98	4.05	4.72	2.51	2.89	3.58	2.2	2.45
AGAATGAGGTTATTAAGATCAGGGGATTGCGGTC	0.919	1.03	0.573	1.97	1.49	2	0.811	1.35

Sequence	PBM binding z-score [1]	PBM binding z-score [2]	PBM binding z-score [3]	PBM binding z-score [4]	PBM binding z-score [5]	PBM binding z-score [6]	PBM binding z-score [7]	PBM binding z-score [8]
ACTAGCAGGCCAAGGGTCACTCTAGATTAGTCCG	3.64	3.81	3.34	0.668	3.3	2.32	-0.0207	1.03
CGTCCCAGGTCATAGGAGGTCAGTGAAGACAGAT	4.84	5.47	5.84	2.74	4.75	4.89	3.13	3.59
CAGACTAGGTCAAGAGGTCAAAGTCCGCTTCCCG	5.34	8	7.45	2.6	7.71	4.23	2.26	3.84
ACTATTAGCTGAGACGAGGGCAACCGATAGGTTG	1.27	0.452	0.667	0.345	0.587	0.992	0.251	0.999
CCAGACAGGTGAAAGGTACCTCAGTCTGGTACGC	0.251	0.666	0.394	-0.333	1.32	0.325	-0.329	-0.438
ATCTCTAGGTAAAGATAGTTCAGTGAGTGCAAAT	1.5	0.634	0.838	0.341	0.157	1.1	0.522	4.13
GCTTGTACATCAAGGTTAAGAAAGACTAAGCTAA	0.275	0.435	0.375	-0.122	0.599	0.997	-0.187	-0.281
CGTCCAAGGTCAATGCTAGGACAGTGAAAGCATT	4.05	5.76	5.95	3.01	4.3	4.3	2.32	2.24
CCTAGCAGGCCAATCTGGGTCATTCAAGGCTTGA	2.03	0.777	0.991	0.224	0.619	3.73	0.0402	0.585
GGAACGAGGGCAAAATTGATAGCATCTGTCGACG	0.53	0.822	1.08	2.03	0.69	0.648	-0.431	0.356
TAGCCTAGGTCATTCAGGGGCCTGTATAGAAAGC	2.65	4.31	4.02	1.75	2.48	3.54	0.286	1.04
ACTGACAGGTGAGTGAAGGTAACTCAGCTGGACG	0.153	0.285	0.606	-0.285	0.3	1.74	-0.42	-0.23
TCTCGGAGGACAGGAAAGGTCAGAGCTCGACATC	4.65	4.1	4.39	0.817	3.83	3.25	0.943	0.606
GCAGACAGGTTAAACGCAGGTAACTCAGGGTGGC	0.331	1.81	0.406	-0.0571	1.54	2.06	-0.519	-0.623
TCTTGGAGGACACGAAGGTCAGAGCTTTCCAGAG	3.54	3.23	3.69	0.774	1.83	2.89	0.692	1.13
TCTTGTAGATGAAAGGTTAAGAAAGCCGAAGCCT	1.17	1.2	0.987	1.1	2.39	0.806	-0.431	-0.24
TGAATGAGGTTATAAGATCAGCGAACGTTGCAAA	0.0466	1.48	1.05	0.409	1.9	1.61	-0.141	0.262
ATCTCTAGGTAAAGTTCACTGAAAGATCGATAGA	3.34	3.14	3.42	2.2	2.82	1.95	0.46	3.79
ACTATTAGTTGAGACGAAGGCAACCGATAGGTTG	-0.559	-0.255	0.233	0.0754	-0.207	-0.702	-0.7	-0.261

Sequence	PBM binding z-score [1]	PBM binding z-score [2]	PBM binding z-score [3]	PBM binding z-score [4]	PBM binding z-score [5]	PBM binding z-score [6]	PBM binding z-score [7]	PBM binding z-score [8]
TAGCCTAGGTCATGCAGGCCAGTATAGTGTCGGC	2.76	4	4.12	0.936	2.96	3	0.919	0.989
ATCGAAAGGTCGAAGTTGAGTATACCCACCCGAA	2.55	4.07	3.83	1.9	4.79	2.01	-0.00538	1.02
ATATGTAGTTTACATCCGGGTCATTCAGGCTATG	2.34	1.83	1.44	1.58	2.1	3.2	2.74	2.82
CCAGACAGGTAAAAGGTAACTCAGTCTGGTACGC	0.19	0.33	0.29	-0.178	1.09	0.372	-0.238	0.202
GCTATTAGTTGACAGGGCAACCGAATGATTCTCG	0.837	0.251	0.693	0.605	0.324	-0.129	-0.0185	-0.0905
TCATATAGGTAAAAGGTGAAATTCGGTGTGGTAA	1.8	1.8	0.738	1.92	3.04	1.77	0.523	0.37
TCTATTAGTAGATTAGGGCAACCGAAACAGCGGA	0.21	0.245	0.496	0.901	0.284	0.399	-0.319	-0.419
TCTAGTCGGTCACGGAGGTCACACACGACGGGTA	5.2	5.84	6.47	1.15	5.17	3.94	2.48	3.72
CGAACGAGGGCATGAGTTGATCGCAAATGCCGAT	0.684	1.04	1.28	2.51	0.767	1.04	-0.361	1.79
CCTAGCAGGCCAATCTGGGTCACTTAAGGCTTGA	2.26	1.07	1.19	-0.0983	0.84	3.93	0.596	0.132
CTCGCAAGGTCGTGCTCAGGTGAGTATACCAAAC	1.7	3.26	2.14	2.15	2.52	3.63	1.6	1.22
TCTGCTAGGTCAGTAGGTCAGCTAACGAGCTGCC	3.94	4.77	4.67	0.677	2.36	1.93	0.157	-0.0493
TCTCGGAGGACACGTAAGGTCAGAGCTCGACATC	4.02	3.53	3.84	1.11	2.47	4.72	4.18	1.25
AGTCAAAGTTCATCTAGGTAACGCAAGATATGCT	3.95	5.4	6.01	4.76	4.57	3.08	0.274	5.06
CCAGACAGGTGACAGGTAACTCAGTCTGGTACGC	0.331	0.209	0.537	-0.242	0.665	0.126	-0.089	-0.0347
GCTAGCAGGCCATCTGGGTCACTCAATGACGGGC	1.99	1.2	1.84	-0.462	0.806	1.62	0.249	0.262
CGTCAAAGTTCAACTAAGGTAAGGTAAAGCACGC	3.92	5.8	6.23	4.39	4.88	5.19	1.95	3.59
CCTAGATGGTCAAGGTCACACACGCTATAGGTAC	4.55	4.69	4.96	2.04	4.74	4.1	3.84	3.61
CGTCCAAGGTCATAGGAGGTCAGCGAAGACAGAT	5.65	7.17	7.58	4.05	7.72	5.52	3.42	4.37
